Reference: PubChem BioAssay (NCI)
This is part of a sample that, as a whole, favours compounds with a hit. Of some 83,000 tested, about 20% had one in any assay.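 Testing used 96-well plates and a 48-hour single-concentration exposure. Example: -40 means 40% of the starting cells died.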 Activity calls are given as the source filed them. Rule for the calls: active = growth percent below 10; inactive = the rest.

How the values were obtained:
Experiment in all cases: NCI-60 one-dose screen, 48 h (100 = growth as untreated, 0 = no growth, -100 = all killed)
Settings in all cases: 10 µM unless noted
HCT-15 colon = tested on: HCT-15 colon
HT29 colon = tested on: HT29 colon
SNB-75 CNS = tested on: SNB-75 CNS
SNB-19 CNS = tested on: SNB-19 CNS
U251 CNS = tested on: U251 CNS
PC-3 prostate = tested on: PC-3 prostate
SK-MEL-5 melanoma = tested on: SK-MEL-5 melanoma
UACC-62 melanoma = tested on: UACC-62 melanoma
LOX IMVI melanoma = tested on: LOX IMVI melanoma
SK-MEL-28 melanoma = tested on: SK-MEL-28 melanoma
SK-MEL-2 melanoma = tested on: SK-MEL-2 melanoma
SN12C renal = tested on: SN12C renal
UO-31 renal = tested on: UO-31 renal
TK-10 renal = tested on: TK-10 renal
ACHN renal = tested on: ACHN renal
CAKI-1 renal = tested on: CAKI-1 renal
A498 renal = tested on: A498 renal
CCRF-CEM leukemia = tested on: CCRF-CEM leukemia
MOLT-4 leukemia = tested on: MOLT-4 leukemia

Measured: growth

CCOC(=O)c1ccc(NC(=O)NC2=NCCS2)cc1
inactive: HCT-15 colon 59.3% | HT29 colon 106% | SNB-75 CNS 21.5% | SNB-19 CNS 54.3% | U251 CNS 26.6% | PC-3 prostate 16% | SK-MEL-5 melanoma 75.9% | UACC-62 melanoma 78.9% | LOX IMVI melanoma 92.4% | SK-MEL-28 melanoma 87.3% | SK-MEL-2 melanoma 76.6% | SN12C renal 45.4% | UO-31 renal 36.5% | TK-10 renal 97.5% | ACHN renal 78.9% | CAKI-1 renal 35.3% | MOLT-4 leukemia 19.7%
active: A498 renal -7.64% | CCRF-CEM leukemia 7.22%

Cc1cc(C)cc(CCCCCCCCCCCCCCCCCC(=O)O)c1
inactive: HCT-15 colon 102% | HT29 colon 110% | SNB-75 CNS 97.2% | SNB-19 CNS 115% | U251 CNS 110% | PC-3 prostate 106% | SK-MEL-5 melanoma 102% | UACC-62 melanoma 106% | LOX IMVI melanoma 104% | SK-MEL-28 melanoma 119% | SK-MEL-2 melanoma 150% | SN12C renal 106% | UO-31 renal 89% | TK-10 renal 116% | ACHN renal 98.9% | CAKI-1 renal 100% | A498 renal 106% | MOLT-4 leukemia 98.3%

CN1CCN(c2ccc(N3Cc4ccccc4OC4=C3C(=O)c3c(O)ccc(O)c3C4=O)cn2)CC1
active: HCT-15 colon -74.9% | HT29 colon -42.8% | SNB-75 CNS -21.8% | U251 CNS -4.98% | PC-3 prostate 1.25% | SK-MEL-5 melanoma -61.9% | UACC-62 melanoma -59.9% | LOX IMVI melanoma -71.4% | SK-MEL-28 melanoma -60% | SK-MEL-2 melanoma -36.8% | SN12C renal -62% | UO-31 renal -99.5% | TK-10 renal -98.7% | ACHN renal -100% | A498 renal -20.7% | CCRF-CEM leukemia -12.7% | MOLT-4 leukemia -17.8%
inactive: SNB-19 CNS 11%

CCCCCCCCCCCCCC[N+](C)(C)CCCCCCCCCCCCCC
inactive: HCT-15 colon 75.1% | HT29 colon 30.5% | SNB-75 CNS 62.9% | SNB-19 CNS 70.4% | U251 CNS 44.7% | PC-3 prostate 12.6% | SK-MEL-5 melanoma 69.4% | UACC-62 melanoma 42.6% | LOX IMVI melanoma 51.8% | SK-MEL-28 melanoma 89.3% | SK-MEL-2 melanoma 67.6% | SN12C renal 67.6% | UO-31 renal 78% | TK-10 renal 48.3% | ACHN renal 57.1% | CAKI-1 renal 51.6% | A498 renal 102% | MOLT-4 leukemia 51.2%

Oc1ccc(Cl)cc1-c1cc(-c2ccccc2Cl)[nH]n1
inactive: HCT-15 colon 29.2% | HT29 colon 92.2% | SNB-75 CNS 44.2% | SNB-19 CNS 88% | U251 CNS 67% | PC-3 prostate 44.1% | SK-MEL-5 melanoma 68.7% | UACC-62 melanoma 59.5% | LOX IMVI melanoma 51.7% | SK-MEL-28 melanoma 89.7% | SK-MEL-2 melanoma 77.5% | SN12C renal 69.5% | UO-31 renal 38.6% | TK-10 renal 86.8% | ACHN renal 59% | CAKI-1 renal 75.9% | A498 renal 96.1% | MOLT-4 leukemia 28.5%

CCOP(=O)(O)OP(=O)(O)OCC
inactive: HCT-15 colon 98.5% | HT29 colon 102% | SNB-75 CNS 81.3% | SNB-19 CNS 106% | U251 CNS 105% | PC-3 prostate 104% | SK-MEL-5 melanoma 113% | UACC-62 melanoma 106% | LOX IMVI melanoma 92.7% | SK-MEL-28 melanoma 108% | SK-MEL-2 melanoma 128% | SN12C renal 105% | UO-31 renal 91.9% | TK-10 renal 103% | ACHN renal 97.6% | CAKI-1 renal 94.3% | A498 renal 110% | MOLT-4 leukemia 87.1%

CCCCCCCCCCCCCC(=S)NCCCC[C@H](NC(=O)OCc1ccccc1)C(=O)Nc1ccccc1
inactive: HCT-15 colon 32.6% | HT29 colon 45.1% | SNB-75 CNS 55.4% | SNB-19 CNS 45.8% | U251 CNS 28.7% | PC-3 prostate 25.7% | SK-MEL-5 melanoma 68.6% | UACC-62 melanoma 43.1% | LOX IMVI melanoma 42.2% | SK-MEL-28 melanoma 72.2% | SK-MEL-2 melanoma 40.5% | SN12C renal 27.3% | UO-31 renal 28.6% | TK-10 renal 44.2% | ACHN renal 24.6% | CAKI-1 renal 34.5% | CCRF-CEM leukemia 27.3% | MOLT-4 leukemia 21.6%

O=C(Nc1ccc2ncnc(Nc3ccc(F)c(Cl)c3)c2c1)c1cccs1
inactive: HCT-15 colon 51% | HT29 colon 58.7% | SNB-75 CNS 50.5% | SNB-19 CNS 68.9% | U251 CNS 54.7% | PC-3 prostate 62.8% | SK-MEL-5 melanoma 67.1% | UACC-62 melanoma 56.4% | LOX IMVI melanoma 51% | SK-MEL-28 melanoma 65.8% | SK-MEL-2 melanoma 90.7% | SN12C renal 45.6% | UO-31 renal 27.8% | TK-10 renal 32.3% | A498 renal 46% | CCRF-CEM leukemia 76.9% | MOLT-4 leukemia 71.9%
active: ACHN renal 2.83%

COc1ccc(C2C=C(c3ccc(Cl)cc3)N=C3SC=CN32)cc1 (configuration not stated)
inactive: HCT-15 colon 110% | HT29 colon 106% | SNB-75 CNS 86.7% | SNB-19 CNS 115% | U251 CNS 105% | PC-3 prostate 86.7% | SK-MEL-5 melanoma 111% | UACC-62 melanoma 116% | LOX IMVI melanoma 99.6% | SK-MEL-28 melanoma 97.6% | SK-MEL-2 melanoma 113% | SN12C renal 114% | UO-31 renal 88.5% | TK-10 renal 118% | ACHN renal 107% | CAKI-1 renal 101% | A498 renal 104% | CCRF-CEM leukemia 88.2% | MOLT-4 leukemia 104%

COc1ccc(-c2cnc3ccnn3c2-c2cc(OC)c(OC)c(OC)c2)cc1
inactive: HCT-15 colon 27.8% | SNB-19 CNS 56.4% | U251 CNS 37.7% | PC-3 prostate 29.9% | SK-MEL-5 melanoma 13.6% | UACC-62 melanoma 42.3% | LOX IMVI melanoma 42.5% | SK-MEL-28 melanoma 71.1% | SK-MEL-2 melanoma 36.9% | SN12C renal 42% | UO-31 renal 48.3% | TK-10 renal 59.6% | ACHN renal 47.3% | CAKI-1 renal 46.5% | CCRF-CEM leukemia 16.3% | MOLT-4 leukemia 46.7%
active: HT29 colon 8.99% | SNB-75 CNS 5.62% | A498 renal -5.57%

Nc1c(C(=O)Nc2cccc(Cl)c2)sc2ncc(Br)cc12
inactive: HCT-15 colon 82.5% | HT29 colon 66.4% | SNB-75 CNS 56% | SNB-19 CNS 107% | U251 CNS 10.8% | PC-3 prostate 80.1% | SK-MEL-5 melanoma 95.6% | UACC-62 melanoma 99.5% | LOX IMVI melanoma 39.9% | SK-MEL-28 melanoma 89.2% | SK-MEL-2 melanoma 89.6% | SN12C renal 82% | UO-31 renal 62.2% | TK-10 renal 57.9% | ACHN renal 11.4% | CAKI-1 renal 90.6% | A498 renal 96.5% | MOLT-4 leukemia 87.4%

COc1ccc(-c2[nH]nc(N)c2-c2cc(OC)c(OC)c(OC)c2)cc1
active: HT29 colon -2.71% | U251 CNS 6% | PC-3 prostate 6.31% | SK-MEL-5 melanoma -16.5% | CAKI-1 renal 5.73% | A498 renal -8.24% | CCRF-CEM leukemia -5.92% | MOLT-4 leukemia -2.96%
inactive: HCT-15 colon 10.1% | SNB-75 CNS 54.9% | SNB-19 CNS 48.8% | UACC-62 melanoma 23.8% | LOX IMVI melanoma 12.1% | SK-MEL-28 melanoma 47.8% | SK-MEL-2 melanoma 42.5% | SN12C renal 33% | UO-31 renal 20.4% | TK-10 renal 34.9%

CC1=NC(c2ccc(Cl)cc2)C2=C(N1)/C(=C/c1ccc(Cl)cc1)CCC2 (configuration not stated)
inactive: HCT-15 colon 79.8% | HT29 colon 54.4% | SNB-75 CNS 86.6% | SNB-19 CNS 102% | U251 CNS 66% | PC-3 prostate 89.1% | SK-MEL-5 melanoma 84.9% | UACC-62 melanoma 83.3% | LOX IMVI melanoma 36.8% | SK-MEL-28 melanoma 93.9% | SK-MEL-2 melanoma 98.4% | SN12C renal 102% | UO-31 renal 78.5% | TK-10 renal 129% | ACHN renal 102% | CAKI-1 renal 94.7% | A498 renal 102% | CCRF-CEM leukemia 78.8% | MOLT-4 leukemia 74.6%

CCN(CC)Cc1cc(Nc2ccnc3cc(Cl)ccc23)cc(-c2ccc(Cl)cc2)c1O
inactive: HCT-15 colon 25.2% | HT29 colon 22.7% | SNB-19 CNS 32.8% | PC-3 prostate 25.2% | UACC-62 melanoma 60.8% | SK-MEL-28 melanoma 46% | SK-MEL-2 melanoma 80.1% | SN12C renal 23.6% | CAKI-1 renal 54.8% | A498 renal 48.9% | CCRF-CEM leukemia 45% | MOLT-4 leukemia 24%
active: SNB-75 CNS -35.9% | U251 CNS 0.662% | SK-MEL-5 melanoma -49.6% | LOX IMVI melanoma 0.179% | UO-31 renal -21.4% | TK-10 renal 5.81%

CC(C)CC(NC(=O)C(CCCN=C(N)N)NC(=O)OCc1ccccc1)C(=O)NC(CNC(=O)/C=C/c1ccccc1)C(C)C (configuration not stated)
inactive: HCT-15 colon 96.5% | HT29 colon 109% | SNB-75 CNS 84.5% | SNB-19 CNS 99.9% | U251 CNS 106% | PC-3 prostate 89.2% | SK-MEL-5 melanoma 106% | UACC-62 melanoma 102% | LOX IMVI melanoma 94.8% | SK-MEL-28 melanoma 93.5% | SK-MEL-2 melanoma 113% | SN12C renal 99.6% | UO-31 renal 93% | TK-10 renal 107% | ACHN renal 91.9% | CAKI-1 renal 90% | A498 renal 103% | MOLT-4 leukemia 97.5%

CC(COC(=O)c1ccccc1)N1CC2CCC(C1)O2 (configuration not stated)
inactive: HCT-15 colon 99.7% | HT29 colon 107% | SNB-75 CNS 93.7% | SNB-19 CNS 102% | U251 CNS 98.7% | PC-3 prostate 91.6% | SK-MEL-5 melanoma 101% | UACC-62 melanoma 100% | LOX IMVI melanoma 98% | SK-MEL-28 melanoma 104% | SK-MEL-2 melanoma 107% | SN12C renal 99.8% | UO-31 renal 86% | TK-10 renal 111% | ACHN renal 104% | CAKI-1 renal 96.5% | A498 renal 89.5% | CCRF-CEM leukemia 92.7% | MOLT-4 leukemia 100%

CC1CN(CCCOC(=O)Nc2ccc(Cl)cc2)CCN1C(C)(C)C (configuration not stated)
inactive: HCT-15 colon 114% | HT29 colon 104% | SNB-75 CNS 114% | SNB-19 CNS 98.1% | U251 CNS 108% | PC-3 prostate 90% | SK-MEL-5 melanoma 97.6% | UACC-62 melanoma 84.8% | LOX IMVI melanoma 91.9% | SK-MEL-28 melanoma 106% | SK-MEL-2 melanoma 112% | SN12C renal 113% | UO-31 renal 82.9% | TK-10 renal 99.8% | ACHN renal 133% | CAKI-1 renal 89.8% | A498 renal 95.2% | CCRF-CEM leukemia 90.3% | MOLT-4 leukemia 103%
